Assay outcomes: PubChem, The Scripps Research Institute Molecular Screening Center
The list is not random: actives were taken first. Their share in the collection is about 2.3%.
PLCb3 inh – PLC-beta3 (human) inhibition, primary screen; Q01970; Purified PLC-beta3, fluorogenic substrate, fluorescence; inhibition, % at 12.2 µM; 0.18% of 370,000 active; AID 720704; in the data active = inhibition above about 11%
PLC-gamma1 inh – inhibitors of human phospholipase C gamma1. P19174. inhibition, % at 12.2 µM. purified PLC-gamma1, fluorogenic substrate, fluorescence. 0.84% of 370,000 active; in the data active = inhibition above about 9.5%
Target sequence (P19174 whole entry, looked up): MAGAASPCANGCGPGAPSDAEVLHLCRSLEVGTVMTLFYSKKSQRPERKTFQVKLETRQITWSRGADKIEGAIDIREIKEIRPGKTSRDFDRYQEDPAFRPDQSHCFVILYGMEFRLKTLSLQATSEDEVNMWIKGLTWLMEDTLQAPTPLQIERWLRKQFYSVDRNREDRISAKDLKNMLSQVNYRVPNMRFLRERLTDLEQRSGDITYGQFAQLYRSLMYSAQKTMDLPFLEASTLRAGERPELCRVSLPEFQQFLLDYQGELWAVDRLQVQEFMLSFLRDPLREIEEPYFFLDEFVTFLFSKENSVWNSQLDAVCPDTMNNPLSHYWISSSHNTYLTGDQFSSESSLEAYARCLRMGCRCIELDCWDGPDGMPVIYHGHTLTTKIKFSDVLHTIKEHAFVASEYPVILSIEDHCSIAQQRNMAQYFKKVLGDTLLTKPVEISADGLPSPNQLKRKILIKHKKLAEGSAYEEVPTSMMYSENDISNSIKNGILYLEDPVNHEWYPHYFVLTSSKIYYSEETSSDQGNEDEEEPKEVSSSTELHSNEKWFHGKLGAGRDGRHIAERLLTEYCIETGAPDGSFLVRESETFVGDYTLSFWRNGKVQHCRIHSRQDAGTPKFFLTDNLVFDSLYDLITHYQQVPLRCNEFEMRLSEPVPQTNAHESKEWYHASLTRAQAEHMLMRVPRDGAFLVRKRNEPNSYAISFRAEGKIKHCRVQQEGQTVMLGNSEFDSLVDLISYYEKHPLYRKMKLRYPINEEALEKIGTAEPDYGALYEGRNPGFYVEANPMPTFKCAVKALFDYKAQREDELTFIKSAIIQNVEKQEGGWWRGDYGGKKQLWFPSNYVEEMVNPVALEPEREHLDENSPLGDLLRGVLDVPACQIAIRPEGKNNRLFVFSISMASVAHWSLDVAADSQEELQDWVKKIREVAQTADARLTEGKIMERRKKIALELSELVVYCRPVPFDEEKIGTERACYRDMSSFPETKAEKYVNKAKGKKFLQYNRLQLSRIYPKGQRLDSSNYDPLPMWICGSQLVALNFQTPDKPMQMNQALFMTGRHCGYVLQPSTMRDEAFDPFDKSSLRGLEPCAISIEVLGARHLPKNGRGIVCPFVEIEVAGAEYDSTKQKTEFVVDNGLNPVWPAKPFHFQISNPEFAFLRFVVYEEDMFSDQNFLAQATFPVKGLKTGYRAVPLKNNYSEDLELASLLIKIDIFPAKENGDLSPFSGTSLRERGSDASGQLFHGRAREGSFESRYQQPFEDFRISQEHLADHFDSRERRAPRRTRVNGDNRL
MBD2 DNA inh – blocks human MBD2 binding to methylated DNA. TR-FRET, MBD2 binding to methylated oligonucleotide. AID 686964. 0.31% of 370,000 active. Q9UBB5. inhibition, % at 4.4 µM; in the data active = inhibition above about 13%
LEDGF integ inh – blocks HIV-1 LEDGF/p75-dependent DNA integration; TR-FRET IN-LEDGF/p75 DNA integration, Eu/Cy5; inhibition, % at 3.7 µM; 0.64% of 370,000 active; AID 743269;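 active = inhibition above the screen-wide mean plus 3 SD, cut at about 13% in these data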;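 also: signal is the Cy5 over europium emission ratio at 671 and 618 nm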
UHRF1 MBD2 ctr – UHRF1 methyl-DNA binding inhibition | Q96T88 | UHRF1 binding to methylated oligo, TR-FRET | inhibition, % at 4.4 µM | 0.75% of 370,000 active | AID 687016; in the data active = inhibition above about 21%;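 also: UHRF1 SRA domain binding a hemimethylated CpG hairpin DNA probe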
IN multimer up – counter-screen for LEDGF/p75 integration inhibitors: HIV-1 integrase multimerization activators | TR-FRET HIV-1 integrase multimerization, biochemical | shares compounds with LEDGF integ inh | AID 1053131 | activation, % at 7.7 µM | 17% of 2,000 active; in the data active = activation above about 8.9%
TRFRET interf – TR-FRET optical interference, LEDGF/p75 integration counter-screen; shares compounds with LEDGF integ inh; TR-FRET optical interference counterscreen, HIV-1 IN multimerization; inhibition, % at 7.7 µM; 2,000 tested, under 10 active; AID 1053135;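 active = inhibition above the mean over all tested compounds plus 3 SD, which no compound reached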
LEDGF integ conf – LEDGF/p75-dependent HIV-1 integration inhibition, confirmation; TR-FRET LEDGF/p75-dependent HIV-1 integration, biochemical; shares compounds with LEDGF integ inh; 36% of 2,000 active; AID 1053136; inhibition, % at 3.7 µM; in the data active = inhibition above about 14%
Hits are given with their value; i = inactive; nt = not tested or not shown.

SMILES	PLCb3 inh	PLC-gamma1 inh	MBD2 DNA inh	LEDGF integ inh	UHRF1 MBD2 ctr	IN multimer up	TRFRET interf	LEDGF integ conf
CCc1nnc(N/N=C/c2ccc(-c3ccc([N+](=O)[O-])cc3)o2)n1N	i	i	i	45.9	i	i	i	i
COc1ccc2nc3c(nc2c1)CCCC3	i	i	i	i	i	nt	nt	nt
Oc1c(Br)cc(Cl)cc1C=Nc1ccc(N2CCOCC2)cc1	i	i	i	19.0	i	i	i	25.0
COC(=O)[C@]12C[C@H](CC(=O)NCCCN3CCCC3=O)C(=O)N(Cc3ccco3)C1=C[C@H](C1CCCC1)O[C@@H]2C	i	i	i	i	i	nt	nt	nt
O=c1[nH]c2cc3c(cc2cc1CN(Cc1nnnn1CC1CCCO1)C1CCCCC1)OCO3 (centres undefined)	i	i	i	18	i	i	i	i
Cc1c(F)cccc1NC(=O)CCCCCC1NC(=O)NC1C (centres undefined)	i	i	i	78	i	i	i	89
S=c1[nH]nc(-c2ccccc2)c2ccccc12	i	i	i	i	i	nt	nt	nt
CC(C(=O)Nc1cccc([N+](=O)[O-])c1)n1nnc2ccccc21 (centres undefined)	i	i	i	82	i	i	i	i
COc1ccc(-c2noc(C3CCCN(C(=O)Nc4ccc(C)c(F)c4)C3)n2)cc1 (centres undefined)	i	i	i	i	i	nt	nt	nt
Cc1[nH]c(=O)[nH]c1C(=O)CCCCC(=O)O	i	i	i	73.4	i	i	i	59.6
C[C@H](CO)N1C[C@H](C)[C@@H](CN(C)S(=O)(=O)c2cccs2)Oc2c(NC(=O)NC3CCCCC3)cccc2C1=O	i	i	i	18	i	i	i	i
c1ccc2cc(Cn3ccc4ccc(-c5ccc6cc[nH]c6c5)cc43)ccc2c1	i	i	i	i	i	nt	nt	nt
CCOc1ccc(NC(=O)CC(NC(C)=O)c2ccccc2)cc1S(=O)(=O)N1CCCC1 (centres undefined)	i	i	i	14.0	i	i	i	i
c1ccc(Cn2c(SCC3CCCCC3)nnc2-c2cccnc2)cc1	i	i	i	i	i	nt	nt	nt
Cc1cc(C)n(-c2nc3ccccc3nc2NCCc2ccccc2)n1	i	i	i	21	i	i	i	i
O=c1c(-c2c(O)cc(O)c3c(=O)cc(-c4ccc(O)cc4)oc23)c(-c2ccc(O)cc2)oc2cc(O)cc(O)c12	i	i	i	24.9	i	40.4	i	50.4
COc1ccc(CN2C[C@]3(C=C(C)Cn4c(=O)n(-c5ccccc5)c(=O)n43)N=C2NC(=O)c2ccccc2)c(OC)c1	i	i	i	i	i	nt	nt	nt
Cc1cccc(C)c1NC(=O)C1CCN(c2ncccn2)CC1	i	i	i	i	i	nt	nt	nt
C[C@H]1CN([C@@H](C)CO)C(=O)CCCn2nncc2CO[C@@H]1CN(C)S(=O)(=O)c1ccc(Oc2ccccc2)nc1	i	i	i	26.2	i	i	i	i
CCOc1ccc(-n2c(SCC(=O)Nc3ccccc3-c3ccccc3)nnc2-c2ccncc2)cc1	i	i	i	i	i	nt	nt	nt
O=C(OCc1cn(Cc2cc(F)cc(F)c2)nn1)N1CCOCC1	i	i	i	i	i	nt	nt	nt
O=C(CSc1nc2ccccc2[nH]1)NC1CCS(=O)(=O)C1 (centres undefined)	i	i	i	37	i	i	i	i
CCOC(=O)/C=C/C(=O)Nc1ccccc1-c1ccccc1NC(=O)/C=C/C(=O)OCC	i	i	i	55.8	i	i	i	i
CCNC(=O)CSc1nc2ccccc2c(=O)n1-c1cc(OC)ccc1OC	i	i	i	i	i	nt	nt	nt
O=C(CSc1nc2ncccc2[nH]1)N1CCOCC1	i	i	i	i	i	nt	nt	nt
SMILES	PLCb3 inh	PLC-gamma1 inh	MBD2 DNA inh	LEDGF integ inh	UHRF1 MBD2 ctr	IN multimer up	TRFRET interf	LEDGF integ conf
CC(C)(C)c1ccc(S(=O)(=O)/N=C2\C=C(NS(=O)(=O)c3ccccc3)C(=O)c3ccccc32)cc1	i	i	i	16.2	i	i	i	i
O=C(O)/C(=C\c1ccco1)NC(=O)c1cccc2ccccc12	i	i	i	29	21	i	i	i
Cn1cccc1/C=C1\CCC/C(=C\c2cccn2C)C1=O	i	i	i	19	i	i	i	i
O=C(c1ccccc1)c1ccc2nc(-c3ccco3)c(-c3ccco3)nc2c1	i	i	i	17.6	i	i	i	35.3
COC(=O)C1=C(C)N(CCCC(=O)O)C(=O)NC1c1cc2c(cc1[N+](=O)[O-])OCO2 (centres undefined)	i	i	i	27	i	26	i	48
CC1CCN(CCOCCOc2ccc(Cl)cc2Br)CC1	i	i	i	i	i	nt	nt	nt
O=C(c1cccs1)N1CCC(C(=O)N2CCN(Cc3ccc4c(c3)OCO4)CC2)CC1	i	i	i	i	i	nt	nt	nt
COc1cc(-c2[nH]nc3c2C(c2ccoc2)C(C#N)=C(N)O3)cc(OC)c1OC (centres undefined)	i	i	i	i	i	nt	nt	nt
CCCc1ccc(C(=O)NNc2ccc(F)cc2)cc1	i	i	i	i	i	nt	nt	nt
CC(C)(C)c1ccc(S(=O)(=O)N2CCCC2C(=O)N2CCN(c3ccccc3)CC2)cc1 (centres undefined)	i	i	i	i	i	nt	nt	nt
O=C(/C=C/c1ccco1)Nc1ccccc1C(=O)O	i	i	i	17	24	i	i	33
O=C(NCCc1c[nH]c2ccccc12)OCc1cn(Cc2cccc(F)c2F)nn1	i	i	i	i	i	nt	nt	nt
CC(=O)NC1=NC(=O)/C(=C/c2cc(C)n(-c3cccc(C(=O)O)c3)c2C)S1	i	i	i	31.3	45.2	14.1	i	i
O=C(O)c1cc(-c2ccco2)[nH]n1	i	i	i	15	i	i	i	i
O=C1CC(NS(=O)(=O)c2ccc3ccccc3c2)CN1c1ccccc1 (centres undefined)	i	i	i	56	i	i	i	i
O=C(c1ccccc1)c1nn(-c2ccc(Cl)cc2)c(=O)cc1C(F)(F)F	i	i	i	22.6	i	i	i	18.7
COc1ccc(NC(=O)Nc2ccc(O)c3ccccc23)cc1	i	i	i	15.3	i	i	i	i
Cc1cc(-c2csc(NC(=O)c3ccc(=O)[nH]c3)n2)c(C)n1Cc1ccco1	i	i	i	62.6	i	11.4	i	42.9
COc1ccc(NC(=O)CSc2ncnc3scc(-c4ccc(C)cc4)c23)cc1OC	i	i	i	i	i	nt	nt	nt
COC(=O)[C@]12C=CCN1[C@H](c1ccc(OC)c(OC)c1)c1c(c3ccccc3n1S(=O)(=O)c1ccc(C)cc1)C2	i	i	i	i	i	nt	nt	nt
